# Source: PubChem BioAssay (NCI)
# This is part of a sample that, as a whole, favours compounds with a hit. Of some 83,000 tested, about 20% had one in any assay.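 How to read the values: 0–100, growth inhibition (40 = 60% inhibited); 0, no net growth; -100 to 0, cell death (-40 = 40% of starting cells died; -100 = all dead).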 A number with no mark means an inactive call. Calls of active or inactive are those of the source. The calls were made as follows: active = growth percent below 10; inactive = the rest.
# Key:
# Test in all cases: NCI-60 one-dose screen, 48 h (100 = growth as untreated, 0 = no growth, -100 = all killed)
# Details in all cases: 10 µM unless noted
# HCT-15 colon = tested on: HCT-15 colon
# HT29 colon = tested on: HT29 colon
# SNB-75 CNS = tested on: SNB-75 CNS
# SNB-19 CNS = tested on: SNB-19 CNS
# U251 CNS = tested on: U251 CNS
# PC-3 prostate = tested on: PC-3 prostate
# SK-MEL-5 melanoma = tested on: SK-MEL-5 melanoma
# UACC-62 melanoma = tested on: UACC-62 melanoma
# LOX IMVI melanoma = tested on: LOX IMVI melanoma
# SK-MEL-28 melanoma = tested on: SK-MEL-28 melanoma
# SK-MEL-2 melanoma = tested on: SK-MEL-2 melanoma
# SN12C renal = tested on: SN12C renal
# UO-31 renal = tested on: UO-31 renal
# TK-10 renal = tested on: TK-10 renal
# ACHN renal = tested on: ACHN renal
# A498 renal = tested on: A498 renal
# CCRF-CEM leukemia = tested on: CCRF-CEM leukemia
# MOLT-4 leukemia = tested on: MOLT-4 leukemia
# CAKI-1 renal = tested on: CAKI-1 renal
SMILES,growth (HCT-15 colon),growth (HT29 colon),growth (SNB-75 CNS),growth (SNB-19 CNS) [%],growth (U251 CNS),growth (PC-3 prostate),growth (SK-MEL-5 melanoma),growth (UACC-62 melanoma),growth (LOX IMVI melanoma),growth (SK-MEL-28 melanoma) [%],growth (SK-MEL-2 melanoma),growth (SN12C renal),growth (UO-31 renal),growth (TK-10 renal),growth (ACHN renal),growth (A498 renal),growth (CCRF-CEM leukemia),growth (MOLT-4 leukemia),growth (CAKI-1 renal)
Cc1ccc(Oc2nc3ccccc3cc2-c2nnc(Cn3c(COc4ccccc4)nc4ccccc43)o2)cc1,17.5%,4.53% (active),54.9%,52.4,43%,46.2%,80.5%,50.8%,19.6%,90.9,89.8%,29.4%,8.45% (active),77.1%,49.9%,54.1%,0.728% (active),-13.8% (active),–
NS(=O)(=O)c1ccc(NCC(=O)Nc2ccc(-c3nc4ccccc4s3)cc2)cc1,46.6%,74.5%,69.5%,74.3,71.3%,64.7%,71.3%,38%,13.1%,99.4,87.8%,47.8%,74.4%,106%,105%,–,6.24% (active),6.23% (active),92.9%
O=C(CNc1ccc(Cl)cc1)Nc1ccc(-c2nc3ccccc3s2)cc1,-13.9% (active),47.9%,60.1%,63.6,26.3%,85.3%,25%,30.1%,-41% (active),99.5,78.5%,46.8%,65%,118%,22.8%,–,3.22% (active),4.4% (active),20.2%
C=CCOc1cccc(/C=C/C(=O)c2sc(Nc3cccnc3)nc2C)c1,33.5%,16.8%,2.22% (active),57.7,50.7%,44.6%,74.9%,59.9%,32.9%,87.1,84.4%,40.9%,47.7%,113%,54.3%,–,15.2%,76.3%,81%
CCOC(=O)CC(C#N)(CC(=O)OCC)C(=O)OCC,99.4%,125%,89.7%,111,94.8%,89.2%,98%,97.7%,103%,98,106%,95.1%,96.1%,139%,107%,–,102%,109%,99.5%
Cc1ccc2c(c1)C(=O)C(c1c(-c3[nH]c(=O)c4ccc(C)cc4c3O)c(O)c3ccccc3c1O)=NC2=O,13.7%,21.7%,14.4%,26.3,-16.2% (active),2.45% (active),25.8%,29.5%,12.1%,34.9,11.8%,-4.86% (active),-11% (active),46.9%,6.58% (active),–,16.6%,-13.3% (active),-2.66% (active)
CC(C)C[C@H](NC(=O)[C@@H](Cc1ccccc1)n1ccc(Nc2ccccc2)cc1=O)B(O)O,28.9%,-14.1% (active),-18.6% (active),18.1,5.67% (active),21.1%,-68.2% (active),-77.1% (active),-66.7% (active),21.7,-14.9% (active),-25.1% (active),-44% (active),-0.144% (active),20.9%,-47.3% (active),-5.5% (active),-8.47% (active),–
Cc1sc(N=Nc2ccc(N(C)C)cc2)[n+]([O-])c1C,100%,103%,82.5%,99.5,99%,95.2%,99%,99.2%,102%,102,114%,96.7%,82.4%,104%,104%,88.1%,104%,103%,–
COc1ccc(/C=C\c2cc(OC)c(OC)c(OC)c2)c(NS(=O)(=O)c2ccc(C(C)(C)C)cc2)c1O,15.5%,33%,31.9%,46.1,24.3%,34.5%,-19.2% (active),39.1%,17%,53.7,-2.03% (active),29.5%,52.3%,50.8%,25.2%,–,20.6%,21.8%,24.4%
COc1ccc(-c2nc3sccn3c2-c2ccnc(NCCCNS(=O)(=O)c3ccc4ccccc4c3)n2)cc1,44.9%,44.1%,85.5%,86.1,67.3%,66.8%,42.3%,54.5%,53.9%,80,84.6%,79.5%,60.7%,89.8%,60%,–,53.8%,47.5%,77.5%
COc1ccc(C2SCC(=O)N2NC(=O)c2ccc(NC(=O)c3ccccn3)cc2)cc1OC (stereo not given),107%,97.8%,84.3%,95.5,94.2%,95.3%,102%,91.5%,99.5%,104,94.5%,97.3%,89.7%,90.1%,99.2%,–,101%,92.1%,96.9%
Cc1cc(N/C=c2\sc3ncnn3c2=O)no1,94.6%,102%,91.3%,95.2,105%,97.7%,99.2%,94%,97.3%,104,101%,95.5%,91.5%,109%,106%,–,123%,104%,101%
COc1cc(CNC(=O)CSc2nc3ccccc3c(=O)n2Cc2cc(OC)c(OC)c(OC)c2)cc(OC)c1OC,97.4%,108%,89.2%,92.5,98%,97.4%,93.7%,86.8%,99.9%,102,95.9%,96.6%,72.5%,99.7%,98.1%,88.4%,96.2%,92.7%,–
CN(C)c1ccc(C2CC(c3ccccc3)=NN2/C=C2\SC(=O)NC2=O)cc1 (stereo not given),85.9%,108%,83.6%,87.6,103%,91.3%,78.8%,90.7%,74.3%,91.1,113%,87.3%,78.9%,94.4%,81.5%,–,113%,59.7%,95%
Nc1c(C(=O)Nc2ccccc2)sc2nc3c(cc12)CN(Cc1ccccc1)CC3,73.3%,78.8%,-46.2% (active),76.1,75%,67.3%,85.6%,70.6%,67%,60.3,103%,70.3%,49.8%,53.9%,38.1%,26.5%,98.6%,92.3%,–
COc1cc(OC)c(C(=O)/C=C/c2cccc(C(F)(F)F)c2)c(OC)c1,6.82% (active),3.81% (active),19.2%,14.2,9.44% (active),41.9%,13.2%,-12.1% (active),-16.7% (active),39.1,-16.1% (active),19.2%,26.9%,15.1%,3.47% (active),–,4.41% (active),1.4% (active),33.8%
COc1ccc(NC(=O)CSc2nc3ccccc3c(=O)n2-c2ccccc2C(F)(F)F)c(OC)c1OC,105%,104%,83.9%,88.8,95.7%,100%,98.2%,87.5%,98.9%,106,121%,93%,91.9%,–,99.2%,74.8%,101%,107%,–
